Activity calls are given as the source filed them.

One assay is described as follows: small-molecule microarray binders of probe aCHRDL2, primary screen, biochemical, biotinylated probe, 635/667 nm fluorescence (AID 1100). The settings on record: higher = more signal.
`O=C(NCc1ccccc1)[C@]1(Cc2ccccc2)N=C(c2ccc(OCCCO)cc2)O[C@@H]1c1ccccc1`: the composite z-score amounted to 0.75. As to `O=C1O[C@@H](c2ccccc2)[C@@H](c2ccccc2)N2[C@@H](c3ccc(O)cc3)[C@]3(C(=O)Nc4ccc(C#CC5(O)CCCCCC5)cc43)[C@@H](C(=O)N3CCN(c4ncccn4)CC3)[C@H]12`, the composite z-score is -0.127. On the same count and under the same terms, next, `COCC(=C=CC[C@@H](O)c1ccccc1OCCO)C[C@@H](O)c1ccccn1`: -0.0356; `C#CCNS(=O)(=O)N(C)C`: -0.55; `C=CCC(OC(C)=O)[C@@H]1[C@@H](N(Cc2ccc(-c3cccc(C(F)(F)F)c3)o2)C(=O)c2cccc3ccccc23)c2cc(OCCCO)ccc2N1C(=O)c1ccc(-c2ccccc2)cc1` (some centres not stated): -0.0042. The same measure, in the same setting: as for `COCCOC(=O)N1C(=O)[C@@]2(c3cc(C#CCC(C(=O)OC)C(=O)OC)ccc31)[C@H](c1ccc(OCCO)cc1)N1[C@H](c3ccccc3)[C@H](c3ccccc3)OC(=O)[C@H]1[C@@H]2C(N)=O`, the figure is 0.443; as for `CCCC[C@H]1OB(O)C[C@H]2C1=C(COc1ccccc1)Cn1c(=O)n(-c3ccccc3)c(=O)n12`, -0.387.

The nature of another assay: splicing luciferase reporter signal modulators, primary screen, spliceosome inhibition project, cell-based, HEK293, splice +/- reporter (AID 1101).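 Note: HEK293 cells carrying a splicing-competent luciferase reporter gene; test concentration not given here.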 As to conditions: luminescence, 24 h, higher = more signal, called active from +8 up or from −8 down. For orientation: A reporter such as luciferase makes a cellular process visible.
Consider `COC(=O)[C@@]1(Cc2ccccc2)[C@H]2c3cc(C(=O)N4CCCC4)n(Cc4ccccc4)c3C[C@H]2CN1C(=O)c1ccccc1`, for which the z-score was -2.8 (inactive). As to `CC(C)C[C@@H]1NC(=O)[C@@]23C(=O)N[C@@H](Cc4ccccc4)C2[C@H](C)[C@@]2(C)O[C@H]2C3/C=C/C/C=C\CNC(=O)[C@@H]2CCCN2C1=O` (some centres not stated), the z-score is -0.358 (inactive). Same read-out and setting: next, `COC(=O)[C@@]1(Cc2ccc(OC)cc2)[C@H]2c3cc(C(=O)N4CCCC4)n(CCF)c3C[C@H]2CN1C(=O)c1ccccc1`: -2.55 (inactive); `C=C(/C(=C/C[C@@H](OC(=O)c1ccncc1)c1cccc(OCCO)c1)c1cc(C(=O)OC)ccc1OC)C(C)C`: -0.71 (inactive).

On to `O=C(CS)NCCCCCNC(=O)[C@@H]1C[C@@H]2C(=O)N3CCC[C@H]3C(=O)N2[C@@H]1c1ccc(O)cc1`, for which the z-score was 0.466 (inactive). As to `COc1cccc(C)c1NC(=O)O[C@H]1[C@H](OC(=O)Nc2ccccc2)[C@H](OC(=O)Nc2ccccc2)[C@@H](OC)O[C@@H]1CO`, the z-score is 0.419 (inactive).

Turning to `COc1ccc(C#Cc2ccc3c(c2)[C@]2(C(=O)N3)[C@H](C(=O)O)[C@H]3C(=O)O[C@H](c4ccccc4)[C@H](c4ccccc4)N3[C@@H]2c2ccc(OCCO)cc2)cc1`, the z-score was -0.825 (inactive).

Take `COc1cc2c(cc1OC)CN(C(=O)[C@@H]1[C@H]3C(=O)O[C@H](c4ccccc4)[C@H](c4ccccc4)N3[C@H](c3ccc(O)cc3)[C@@]13C(=O)Nc1ccc(C#CCNC(N)=O)cc13)CC2`: the z-score is -0.256 (inactive).

As to `COc1ccc([Si](C)(C)[C@@H]2[C@@H](CCO)O[C@]3(C(=O)N(Cc4cccc(N5C(=O)COc6ccccc65)c4)c4ccccc43)[C@H]2C)cc1`, the z-score was -1.54 (inactive).

On to `Cc1ccc(-c2cccc(=O)o2)cc1`, for which the z-score was 0.613 (inactive). Consider `COC(=O)c1ccc(OC)c(/C=C\CC(CCc2ccccc2)OC(C)=O)c1` (configuration not stated), for which the z-score was -0.101 (inactive). Take `C=C(C(=O)CC[C@H](OC(=O)c1cccnc1)c1ccc(OCCO)cc1)C(C)C`: the z-score was 1.77 (inactive).

Regarding `CCCC=C(CCC)[C@@H](NS(=O)(=O)c1cccc2cccnc12)c1ccc(C(=O)OC)cc1`, the z-score is -0.355 (inactive). Still for that read-out and setting: next, `CC(C)CCC[C@@H](C)[C@H]1CC[C@@]2(C)C3=C(CC[C@]12C)[C@@]1(C)CC[C@H](OC(=O)c2ccc(N)cc2)C(C)(C)C1CC3` (some centres not stated): -0.925 (inactive). On to `C[C@H]1ON(c2ccccc2)[C@@H](c2ccccc2)[C@@H]1C(=O)N1C(=O)OC[C@@H]1c1ccccc1`, for which the z-score was 0.216 (inactive).

Consider `Cc1ccc(S[C@]2(C(=O)O)CC(=O)N(Cc3ccccc3C(F)(F)F)[C@@H]2c2ccc(CO)cc2)cc1`, for which the z-score is 0.0922 (inactive). Same read-out and setting: as for `C=CCN1C(=O)[C@@]2(O[C@@H](CCO)[C@H]([Si](C)(C)c3ccc(OC)cc3)[C@H]2C)c2cc(NC(=O)[C@H](C)O)ccc21`, the figure is -2.46 (inactive); as for `CN1C(=O)C2C=CC(C(O)COCc3ccccc3)N(Nc3ccccc3)C2C1=O` (configuration not stated), 1.43 (inactive). Still for that read-out and setting: as for `C=CCC(OC(C)=O)[C@@H]1[C@@H](N(Cc2cc3ccccc3o2)C(=O)Cc2ccc(OC)cc2)c2cc(OCCCO)ccc2N1C(=O)c1ccc(-c2ccccc2)cc1` (some centres not stated), the figure is -0.354 (inactive); as for `CC1CC/C=C\[C@H]2OC34C=CCN(c5ccc(Cl)cc5)C(=O)[C@H]3N(C(CO)C(C)C)C(=O)[C@]4(C)C2C(=O)O1` (some centres not stated), 0.323 (inactive).

With `COCCOC(=O)N1C(=O)[C@@]2(c3cc(C#CC4(O)CCCCCC4)ccc31)[C@H](C(=O)N1CCc3cc(OC)c(OC)cc3C1)[C@H]1C(=O)O[C@H](c3ccccc3)[C@H](c3ccccc3)N1[C@@H]2c1ccccc1OCCO`, the z-score is -0.461 (inactive). `CC(C)C(CO)N1C(=O)[C@@H]2[C@H]3C(=O)OCC=C[C@H]3OC23C=CCN(Cn2nnc4ccccc42)C(=O)[C@@H]13` (some centres not stated): the z-score is 0.184 (inactive). For the molecule `O=C1C2C=CC(C(O)c3ccc(Br)cc3)N(Nc3ccccc3)C2C(=O)N1c1ccccc1` (configuration not stated), the z-score was 1.34 (inactive). Regarding `CN(C)CCCCNC(=O)[C@H]1C[C@H]2C(=O)N[C@@H](CCCC[N+](C)(C)C)C(=O)N2[C@H]1c1cccc(OCCO)c1`, the z-score was -0.698 (inactive). Same read-out and setting: next, `O=C1C2C=CC(C(O)c3ccccn3)N(Nc3ccccc3)C2C(=O)N1c1ccccc1` (configuration not stated): 0.383 (inactive); `COC(=O)[C@@]1(Cc2ccc(OC)cc2)[C@H]2c3cc(C(=O)N(C)C)n(CCF)c3C[C@H]2CN1C(=O)c1ccccc1`: -0.674 (inactive); `COC(=O)[C@@]1(Cc2ccccc2N=[N+]=[N-])N=C(c2ccc(OCCCO)cc2)O[C@H]1c1ccccc1`: 2.25 (inactive). On to `C=CCC(OC(C)=O)[C@@H]1[C@@H](N(Cc2cccc3ccccc23)C(=O)c2ccc(C)cc2)c2cc(OCCCO)ccc2N1C(=O)c1ccc2ccccc2c1` (some centres not stated), for which the z-score was -1.86 (inactive).

Consider `O=C(NCc1ccccc1)[C@]1(Cc2ccccc2)N=C(c2ccc(OCCCO)cc2)O[C@@H]1c1ccccc1`, for which the z-score is -0.0706 (inactive). Still for that read-out and setting: as for `O=C1O[C@@H](c2ccccc2)[C@@H](c2ccccc2)N2[C@@H](c3ccc(O)cc3)[C@]3(C(=O)Nc4ccc(C#CC5(O)CCCCCC5)cc43)[C@@H](C(=O)N3CCN(c4ncccn4)CC3)[C@H]12`, the figure is -0.453 (inactive). For the molecule `COCC(=C=CC[C@@H](O)c1ccccc1OCCO)C[C@@H](O)c1ccccn1`, the z-score is 0.141 (inactive). Same read-out and setting: next, `C#CCNS(=O)(=O)N(C)C`: 0.0242 (inactive); `C=CCC(OC(C)=O)[C@@H]1[C@@H](N(Cc2ccc(-c3cccc(C(F)(F)F)c3)o2)C(=O)c2cccc3ccccc23)c2cc(OCCCO)ccc2N1C(=O)c1ccc(-c2ccccc2)cc1` (some centres not stated): -0.791 (inactive). As to `COCCOC(=O)N1C(=O)[C@@]2(c3cc(C#CCC(C(=O)OC)C(=O)OC)ccc31)[C@H](c1ccc(OCCO)cc1)N1[C@H](c3ccccc3)[C@H](c3ccccc3)OC(=O)[C@H]1[C@@H]2C(N)=O`, the z-score is -1.6 (inactive). As for `CCCC[C@H]1OB(O)C[C@H]2C1=C(COc1ccccc1)Cn1c(=O)n(-c3ccccc3)c(=O)n12`, the z-score is 0.142 (inactive).

Values taken from PubChem BioAssay.
